Experimental data published in PubChem BioAssay (NCATS).
Several values for one entry are separate records, joined by “and”; a condition that tells them apart may be missing. Identical values can stand only once. Records with an inconclusive call do not appear. Activity calls are given as the source filed them. Unless noted, calls come from the whole dose curve; as a rule, active = well fitted curve in the direction sought with a large enough effect; inconclusive = small, poorly fitted or top-dose-only effect, or another doubt; inactive = no such curve, though single readings can be large; an effect the other way counts as inactive or inconclusive.

Legend:
[1] = Cell Viability - LYMP2-005 (AID 967);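 note: series mostly up to about 92 µM; plate controls were DMSO only for no effect and 92 µM tetraoctylammonium bromide control for full effect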
Procedure, shortened: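 Human lymphoblastoid LYMP2-005 cells, 2,500 per well in complete medium, rested 5 h at 37C then compound-treated 24 h at 37C. Intracellular ATP read by CellTiter-Glo luminescence after 30 min at room temperature; AC50 from Hill-equation fits of concentration-response data.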

[2] = Cell Viability - LYMP2-009 (AID 968);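 note: series mostly up to about 92 µM; 0% = DMSO alone and the full-kill end = tetraoctylammonium bromide at 92 µM; nearly all actives have a fitted effect of over 55% in size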
[3] = Cell Viability - LYMP2-011 (AID 969);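 note: 0% = DMSO only and full inhibition = 92 µM tetraoctylammonium bromide; nearly all actives have a fitted effect of over 60% in size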
Procedure, shortened: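 2500 cells/well, 5 hr 37 C; compound added, 24 hr 37 C; CellTiter-Glo 30 min RT; luminescence. qHTS concentration-response, Hill-equation AC50. Tetraoctylammonium bromide positive control.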

[4] = Cell Viability - LYMP2-013 (AID 970);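 note: series mostly up to about 92 µM; 0% = DMSO only and full inhibition = tetraoctylammonium bromide control; nearly all actives have a fitted effect of over 55% in size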
Procedure, shortened: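 qHTS; 2500 lymphoblastoid cells/well; 5 hr 37 C settle; cpd 24 hr 37 C; CellTiter-Glo, 30 min RT; luminescence. AC50 = Hill fit.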

[5] = Cell Viability - LYMP2-017 (AID 972); note: series mostly up to about 92 µM; % is set by controls: 0 for no effect and ±100 for the full control effect; nearly all actives have a fitted effect of over 55% in size
Procedure, shortened: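 2500 cells/well, 5 h 37 C; cpd 24 h 37 C in complete medium; CellTiter-Glo, 30 min RT; luminescence (ATP). AC50 via Hill fit, qHTS.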

[6] = Cell Viability - LYMP2-019 (AID 973);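 note: 0% = DMSO alone and full effect = 92 µM tetraoctylammonium bromide; nearly all actives have a fitted effect of over 55% in size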
Procedure, shortened: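 Luminescent ATP read-out (CellTiter-Glo, 30 min room temperature) served as the viability measure after 24 hr treatment of lymphoblastoid cells at 37 C. Concentration-response data were fitted to the Hill equation for AC50.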

[7] = Cell Viability - LYMP2-023 (AID 975)
Procedure, shortened: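 2500 cells/well, 5 hr 37 C; cpd 24 hr 37 C; CellTiter-Glo, 30 min RT; luminescence. qHTS conc-response, Hill fit -> AC50. Pos ctrl tetraoctylammonium bromide.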

[8] = Cell Viability - LYMP2-025 (AID 976);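 note: series mostly up to about 92 µM; plate controls were DMSO only for no effect and tetraoctylammonium bromide control for full effect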
Procedure, shortened: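 Seed 2500 LYMP2-025 cells/well; 5 hr at 37 C; add compound; 24 hr at 37 C; add CellTiter-Glo; 30 min RT; read luminescence. AC50 from Hill-modelled concentration-response.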

[9] = Cell Viability - LYMP2-002 (AID 977);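 note: series mostly up to about 92 µM; compound exposure lasted 24 h at 37 °C; plate controls were DMSO only for no effect and 92 µM tetraoctylammonium bromide for full effect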
Procedure, shortened: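 Human lymphoblastoid LYMP2-002 cells, 2500 per well, exposed to compounds for 24 h at 37 C in complete medium; viability read as intracellular ATP by CellTiter-Glo luminescence, AC50 from Hill fits.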

[10] = Cell Viability - LYMP2-006 (AID 978); note: series mostly up to about 92 µM; % is set by controls: 0 for no effect and ±100 for the full control effect; nearly all actives have a fitted effect of over 60% in size
Procedure, shortened: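 Human lymphoblastoid cells (LYMP2-006), 2500/well in complete medium, were treated with compound for 24 hr at 37 C. Cellular ATP was read by CellTiter-Glo luminescence after 30 min, and AC50 values came from Hill-equation fits of concentration-response data.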

[11] = Cell Viability - LYMP2-007 (AID 979);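 note: cells exposed to compound for 24 h before reading; 0% = DMSO only and the negative end = 92 µM tetraoctylammonium bromide; nearly all actives have a fitted effect of over 60% in size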
Procedure, shortened: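 Luminescent ATP signal (CellTiter-Glo) serves as the viability read-out after 24 hr compound treatment of lymphoblastoid cells in complete medium at 37 C. Concentration-response data were fitted to the Hill equation to give AC50 values.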

[12] = Cell Viability - LYMP2-008 (AID 980); note: % is set by controls: 0 for no effect and ±100 for the full control effect; nearly all actives have a fitted effect of over 60% in size
Procedure, shortened: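 qHTS, human lymphoblastoid line, 2500 cells/well; 5 hr preincubation, 24 hr compound, 37 C. CellTiter-Glo ATP luminescence. AC50 via Hill equation. Tetraoctylammonium bromide positive control.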

[13] = Cell Viability - LYMP2-010 (AID 981)
Procedure, shortened: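 Luminescent ATP signal (CellTiter-Glo) served as the viability read-out. Cells of the human lymphoblastoid line were treated with compound over a concentration range for 24 hours at 37 C, and AC50 values came from Hill-equation modeling.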

[14] = Cell Viability - LYMP2-012 (AID 982)
[15] = Cell Viability - LYMP2-014 (AID 983);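 note: series mostly up to about 92 µM; plate controls were DMSO only for no effect and 92 µM tetraoctylammonium bromide for full effect; nearly all actives have a fitted effect of over 50% in size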
Procedure, shortened: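 Luminescent ATP signal (CellTiter-Glo, 30 min at room temperature) serves as the viability read-out after 24 hr compound exposure at 37 C. Cells were seeded at 2500 per well and settled 5 hr beforehand.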

[16] = Cell Viability - LYMP2-016 (AID 984)
Procedure, shortened: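 Human lymphoblastoid LYMP2-016 cells, 2500 per well, treated with compounds for 24 h at 37 C. Viability read as intracellular ATP by CellTiter-Glo luminescence after 30 min at room temperature; AC50 from Hill fits of concentration-response.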

[17] = Cell Viability - LYMP2-018 (AID 985);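 note: plate controls were DMSO only for no effect and tetraoctylammonium bromide at 92 µM for full effect; nearly all actives have a fitted effect of over 50% in size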
Procedure, shortened: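 Luminescent ATP signal (CellTiter-Glo, read after 30 min at room temperature) reports viable cells after 24 hr compound treatment at 37 C. Concentration-response data were fitted to the standard Hill equation for AC50.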

[18] = Cell Viability - LYMP2-020 (AID 986)
Procedure, shortened: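 Luminescent ATP signal (CellTiter-Glo, 30 min at room temperature) is the read-out after 24 h compound treatment of lymphoblastoid cells at 37 C. AC50 values come from Hill-equation fits across concentrations.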

[19] = Cell Viability - LYMP2-022 (AID 987)
Procedure, shortened: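 qHTS: human lymphoblastoid cells 2500/well; 5 hr 37 C; cpd added; 24 hr 37 C; CellTiter-Glo, 30 min RT; luminescence. AC50 via Hill fit; tetraoctylammonium bromide positive ctrl.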

[20] = Cell Viability - LYMP2-024 (AID 988)
Procedure, shortened: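 Steps: seed 2500 cells/well, 5 hr 37 C; add compound, 24 hr 37 C; add CellTiter-Glo, 30 min room temperature; read luminescence. AC50 derived by Hill modelling of concentration-dependent ATP loss.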

[21] = Cell Viability - LYMP2-026 (AID 989); note: % is set by controls: 0 for no effect and ±100 for the full control effect; nearly all actives have a fitted effect of over 50% in size
Procedure, shortened: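 Luminescent ATP signal (CellTiter-Glo, 30 min room temperature) measures viable lymphoblastoid cells after 24 hr compound treatment at 37 C. Decreased ATP reflects acute toxicity; AC50 values come from Hill-equation modeling.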

[22] = Cell Viability - LYMP1-002 - Assay at 24 hr (AID 993); note: % is set by controls: 0 for no effect and ±100 for the full control effect
Procedure, shortened: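 Cells plated 2500/well, 5 hr 37 C; compounds added, 24 hr 37 C; CellTiter-Glo added, 30 min RT; luminescence read. Tetraoctylammonium bromide positive control. Hill-equation AC50.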

[23] = molecular target: Glucocorticoid receptor (Homo sapiens) (UniProt P04150); assay: qHTS assay for small molecule agonists of glucocorticoid receptor signaling (AID 588532; active = well fitted curve in the direction sought with a large enough effect in the signal ratio, with a control signal flat; the % refers to the signal ratio;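 note: 100% = dexamethasone at 0.1 µM and 0% = DMSO only wells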); details: HeLa MMTV-bla, beta-lactamase ratio, agonist, 18 h; stronger effect = higher value; percent of dexamethasone control, DMSO zero
Procedure, shortened: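 MMTV-bla HeLa beta-lactamase reporter cells in 1% charcoal/dextran FBS medium, compounds up to 92 uM for 18 h at 37 C, CCF4 readout; normalized to 0.1 uM dexamethasone (100%), EC50 and efficacy from Hill fits.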

[24] = qHTS assay for small molecule antagonists of retinoid X receptor alpha signaling (AID 588546); details: HEK293T RXRa-UAS-bla, beta-lactamase ratio, antagonist mode; measured here: W530 green channel, cytotoxicity proxy;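 note: cells stimulated with 9-cis-retinoic acid as agonist; % is set by controls: 0 for no effect and ±100 for the full control effect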
Procedure, shortened: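 Beta-lactamase reporter inhibition, read as CCF4 fluorescence ratio (ex 405, em 460/530 nm) after 2 h at RT. HEK293T UAS-bla cells, 2500/well, were stimulated with 9-cis-RA at 500 or 100 nM final alongside test compound for 18 h at 37 C.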

[25] = qHTS assay for small molecule disruptors of the mitochondrial membrane potential - 1 hr assay (AID 651754; calls by dose curve; note: % is set by controls: 0 for no effect and ±100 for the full control effect; nearly all actives have a fitted effect of over 35% in size)
Procedure, shortened: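 HepG2, 2,000 cells/well, overnight attachment; cpd or DMSO 1 hr, 37C/5% CO2; Mito-MPS dye 30 min, 37C; fluorescence monomer (490/535) and aggregate (540/590).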

[26] = qHTS assay for small molecule disruptors of the mitochondrial membrane potential - 5 hr assay (AID 651755; calls by dose curve; note: % is set by controls: 0 for no effect and ±100 for the full control effect; nearly all actives have a fitted effect of over 40% in size)
Procedure, shortened: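 HepG2 cells (2,000/well), attached overnight, exposed to compound 5 hr at 37C, then Mito-MPS dye 30 min. Fluorescence read for monomers (490/535 nm) and aggregates (540/590 nm).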

[27] = molecular target: Tumor necrosis factor (Homo sapiens) (UniProt P01375); assay: qHTS assay to identify small molecules that stimulate Tumor Necrosis Factor-alpha (TNF-alpha) secretion (AID 651757; active = well fitted curve in the direction sought with a large enough effect in the signal ratio; the % refers to the signal ratio; note: 0% is about no effect)
Procedure, shortened: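 Read-out is HTRF, a TR-FRET sandwich of cryptate- and XL665-labeled anti-TNF-alpha antibodies detecting cytokine secreted by THP-1 cells. Cells had been incubated with test compounds at 37 C for 17 hrs beforehand.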

[28] = qHTS assay for environmental chemicals that activate the Aryl hydrocarbon Receptor (AhR) signaling pathway (AID 651777); details: 1A2-DRE human hepatoma cells, luciferase, 24 h; activation: stronger effect = higher value; note: % of control where 0% means no effect; nearly all actives have a fitted effect of over 15% in size
Procedure, shortened: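 Measured luciferase activity, read 30 min after One-Glo addition at room temperature, from human hepatoma cells bearing a dioxin response element–CYP1A2 promoter reporter and exposed to compound for 24 hr at 37 C.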

[29] = molecular target: Peroxisome proliferator-activated receptor alpha (Homo sapiens) (UniProt Q07869); assay: qHTS assay for small molecule agonists of the peroxisome proliferator-activated receptor alpha (PPARalpha) signaling pathway (AID 651778); details: PathHunter PPARalpha complementation, chemiluminescence, 6 h; max response: stronger effect = higher value; note: % of control where 0% means no effect
Procedure, shortened: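 Enzyme-fragment complementation assay in which ligand-bound PPARalpha translocates and forms an active enzyme that generates chemiluminescence. Cells were plated overnight, exposed to compound for 6 hr at 37 C, and then given detection reagent for 60 min at room temperature.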

[30] = qHTS assay for small molecule antagonists of the retinoid-related orphan receptor gamma (ROR-gamma) signaling pathway - cell viability counter screen (AID 720652; active = well fitted curve in the direction sought with a large enough effect in the repeat runs; an effect the other way counts as inactive or inconclusive;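 note: series mostly up to about 92 µM; compound exposure lasted 16 hr before ATP read; % is set by controls: 0 for no effect and ±100 for the full control effect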)
Procedure, shortened: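 Luminescence from CellTiter-Glo after 30 min at room temperature reported cellular ATP as the cytotoxicity measure. Cells were the CHO reporter line with doxycycline-induced ROR-gamma expression, exposed to compound for 16 hr at 37 C.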

[31] = qHTS assay for small molecule agonists of the antioxidant response element (ARE) signaling pathway measured by Nrf2-dependant transcriptional activity - cell viability counter screen (AID 720653; active = well fitted curve in the direction sought with a large enough effect in the repeat runs; an effect the other way counts as inactive or inconclusive; note: % is set by controls: 0 for no effect and ±100 for the full control effect); details: ARE-bla HepG2 viability, CellTiter-Glo ATP luminescence, 16 h; max response: stronger effect = lower value
Procedure, shortened: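 ARE-bla HepG2 cells treated with compounds for 16 h at 37C; this counter screen measures viability as intracellular ATP by CellTiter-Glo luminescence after 30 min at room temperature.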

[32] = qHTS assay for cell viability of HEK293 cells (AID 743288); details: ATP luminescence (CellTiter-Glo), 18 h; max response: stronger effect = lower value; note: % is set by controls: 0 for no effect and ±100 for the full control effect; nearly all actives have a fitted effect of over 50% in size
Procedure, shortened: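 Parental HEK293 cells, 2,000 per well, preincubated at least 5 h at 37 C, then exposed to compounds in DMSO for 18 h at 37 C. Viability by CellTiter-Glo ATP luminescence after 30 min at room temperature.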

[33] = molecular target: Rap guanine nucleotide exchange factor 3 (Homo sapiens) (UniProt O95398); assay: Confirmatory qHTS for agonist of cAMP-regulated guanine nucleotide exchange factor 3 (EPAC1) (AID 1645881);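 note: EPAC1 catalysed release of BODIPY-GDP from Rap1B seen as fluorescence loss; 100% = effect of cAMP agonist control; nearly all actives have a fitted effect of over 75% in size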
[34] = molecular target: Rap guanine nucleotide exchange factor 4 (Homo sapiens) (UniProt Q8WZA2); assay: Confirmatory qHTS for agonist of cAMP-regulated guanine nucleotide exchange factor 4 (EPAC2) (AID 1645884);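 note: nucleotide exchange releases bodipy-GDP from Rap1 and this lowers its fluorescence; % is set by controls: 0 for no effect and ±100 for the full control effect; nearly all actives have a fitted effect of over 65% in size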
[35] = molecular target: Rap guanine nucleotide exchange factor 3 (Homo sapiens) (UniProt O95398); assay: Counterscreen qHTS for antagonist of cAMP-regulated guanine nucleotide exchange factor 3 (EPAC1) (AID 1645888);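 note: fluorescence loss as bound BODIPY-GDP is released from Rap1B; % of control where 0% means no effect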
Procedure, shortened: (§1)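 Rap1B–BODIPY-GDP (250 nM) with 50 uM GDP; compounds pin-transferred to 9.74 nM–152 uM final (activator) or from 7.32 nM upwards (inhibitor). Fluorescence Ex/Em 480/540 nm read at 5 and 30 min, then after adding cAMP or buffer, at room temperature.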

[36] = molecular target: Rap guanine nucleotide exchange factor 3 (Homo sapiens) (UniProt O95398); assay: Counterscreen qHTS for agonist of cAMP-regulated guanine nucleotide exchange factor 3 (EPAC1) (AID 1645889); note: % of control where 0% means no effect; nearly all actives have a fitted effect of over 40% in size
Procedure, shortened: as §1

[37] = molecular target: Nuclear receptor subfamily 1 group I member 2 (Rattus norvegicus) (UniProt Q9R1A7); assay: qHTS assay for small molecule activators of the rat pregnane X receptor (rPXR) signaling pathway (AID 651751; call rule not given here); details: rPXR reporter cells, luciferase (One-Glo), 24 h
[38] = qHTS assay for small molecule activators of the human pregnane X receptor (PXR) signaling pathway (AID 720659; call rule not given here)

Chain of Nuclear receptor subfamily 1 group I member 2 (Rattus norvegicus) (Q9R1A7 whole entry, looked up): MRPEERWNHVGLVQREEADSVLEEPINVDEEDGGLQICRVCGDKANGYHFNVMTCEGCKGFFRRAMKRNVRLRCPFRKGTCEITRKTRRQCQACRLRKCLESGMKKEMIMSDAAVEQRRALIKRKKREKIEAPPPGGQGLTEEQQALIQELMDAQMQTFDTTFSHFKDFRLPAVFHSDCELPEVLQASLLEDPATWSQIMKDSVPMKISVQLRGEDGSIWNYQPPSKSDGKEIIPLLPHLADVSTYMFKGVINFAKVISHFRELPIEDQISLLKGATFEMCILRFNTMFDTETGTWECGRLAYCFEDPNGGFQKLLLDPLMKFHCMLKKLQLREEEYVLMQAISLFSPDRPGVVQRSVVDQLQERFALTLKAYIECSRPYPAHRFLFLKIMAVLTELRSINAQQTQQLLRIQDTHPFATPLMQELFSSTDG
Chain of Peroxisome proliferator-activated receptor alpha (Homo sapiens) (Q07869 whole entry, looked up, the tested form may be a part): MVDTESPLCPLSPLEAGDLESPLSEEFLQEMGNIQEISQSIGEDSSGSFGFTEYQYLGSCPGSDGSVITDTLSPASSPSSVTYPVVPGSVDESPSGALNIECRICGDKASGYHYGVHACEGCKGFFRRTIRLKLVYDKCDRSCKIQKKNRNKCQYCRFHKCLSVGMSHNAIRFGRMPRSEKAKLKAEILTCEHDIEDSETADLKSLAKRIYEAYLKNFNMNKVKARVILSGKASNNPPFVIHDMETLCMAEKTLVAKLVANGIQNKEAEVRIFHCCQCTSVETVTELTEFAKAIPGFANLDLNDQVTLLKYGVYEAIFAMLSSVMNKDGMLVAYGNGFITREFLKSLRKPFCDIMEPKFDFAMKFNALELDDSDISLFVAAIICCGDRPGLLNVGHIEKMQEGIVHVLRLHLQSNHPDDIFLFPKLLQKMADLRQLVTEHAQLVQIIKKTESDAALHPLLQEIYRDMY
Chain of Glucocorticoid receptor (Homo sapiens) (P04150 whole entry, looked up): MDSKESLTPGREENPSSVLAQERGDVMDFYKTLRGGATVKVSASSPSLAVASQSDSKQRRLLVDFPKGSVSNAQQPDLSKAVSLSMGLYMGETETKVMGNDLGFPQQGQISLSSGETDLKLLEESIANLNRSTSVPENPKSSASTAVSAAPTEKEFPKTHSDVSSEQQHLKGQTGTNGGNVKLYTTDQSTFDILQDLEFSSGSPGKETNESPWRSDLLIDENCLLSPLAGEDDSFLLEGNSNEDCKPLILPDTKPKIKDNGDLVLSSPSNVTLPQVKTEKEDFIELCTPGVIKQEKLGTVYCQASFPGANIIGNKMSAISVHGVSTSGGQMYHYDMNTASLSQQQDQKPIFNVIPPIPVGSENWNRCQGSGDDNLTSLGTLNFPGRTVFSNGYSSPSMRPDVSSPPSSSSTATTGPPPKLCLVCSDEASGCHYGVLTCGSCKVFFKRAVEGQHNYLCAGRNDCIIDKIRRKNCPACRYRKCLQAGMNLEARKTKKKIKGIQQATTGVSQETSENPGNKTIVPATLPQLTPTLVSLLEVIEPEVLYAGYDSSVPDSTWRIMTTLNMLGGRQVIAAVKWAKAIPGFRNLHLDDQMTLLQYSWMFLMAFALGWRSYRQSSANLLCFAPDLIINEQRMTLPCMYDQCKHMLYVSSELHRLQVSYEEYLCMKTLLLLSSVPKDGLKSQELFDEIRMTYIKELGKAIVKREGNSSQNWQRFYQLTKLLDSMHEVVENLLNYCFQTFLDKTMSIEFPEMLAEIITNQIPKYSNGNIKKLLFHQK
Chain of Rap guanine nucleotide exchange factor 3 (Homo sapiens) (O95398 whole entry, looked up): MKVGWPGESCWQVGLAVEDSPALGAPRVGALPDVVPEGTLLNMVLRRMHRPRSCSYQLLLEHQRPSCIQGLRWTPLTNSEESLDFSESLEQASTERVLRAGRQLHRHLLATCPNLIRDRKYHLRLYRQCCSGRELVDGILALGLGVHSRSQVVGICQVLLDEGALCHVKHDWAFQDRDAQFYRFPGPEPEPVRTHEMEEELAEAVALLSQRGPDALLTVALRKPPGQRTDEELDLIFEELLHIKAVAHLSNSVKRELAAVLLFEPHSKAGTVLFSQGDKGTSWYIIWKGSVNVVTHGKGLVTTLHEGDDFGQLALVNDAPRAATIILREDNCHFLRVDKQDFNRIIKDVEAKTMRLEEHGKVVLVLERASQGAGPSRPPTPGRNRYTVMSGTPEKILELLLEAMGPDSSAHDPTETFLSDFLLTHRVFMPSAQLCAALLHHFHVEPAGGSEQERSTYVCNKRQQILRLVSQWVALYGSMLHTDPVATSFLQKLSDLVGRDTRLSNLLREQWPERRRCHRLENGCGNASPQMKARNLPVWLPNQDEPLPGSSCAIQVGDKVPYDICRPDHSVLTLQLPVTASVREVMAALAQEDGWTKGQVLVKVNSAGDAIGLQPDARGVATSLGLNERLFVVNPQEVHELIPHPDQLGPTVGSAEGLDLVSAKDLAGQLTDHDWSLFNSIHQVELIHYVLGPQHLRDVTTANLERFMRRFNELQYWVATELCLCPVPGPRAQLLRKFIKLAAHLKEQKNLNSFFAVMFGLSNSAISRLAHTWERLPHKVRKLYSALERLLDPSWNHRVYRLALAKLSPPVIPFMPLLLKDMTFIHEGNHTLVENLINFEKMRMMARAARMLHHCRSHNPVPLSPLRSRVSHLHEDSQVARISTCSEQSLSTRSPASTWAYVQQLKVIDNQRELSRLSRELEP
Chain of Tumor necrosis factor (Homo sapiens) (P01375 whole entry, looked up): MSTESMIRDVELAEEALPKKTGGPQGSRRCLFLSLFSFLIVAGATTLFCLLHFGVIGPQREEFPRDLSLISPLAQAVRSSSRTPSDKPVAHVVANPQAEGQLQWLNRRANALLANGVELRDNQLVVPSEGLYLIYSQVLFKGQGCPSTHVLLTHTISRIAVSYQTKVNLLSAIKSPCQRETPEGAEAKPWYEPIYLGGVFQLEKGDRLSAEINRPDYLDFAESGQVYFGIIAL
Chain of Rap guanine nucleotide exchange factor 4 (Homo sapiens) (Q8WZA2 whole entry, looked up): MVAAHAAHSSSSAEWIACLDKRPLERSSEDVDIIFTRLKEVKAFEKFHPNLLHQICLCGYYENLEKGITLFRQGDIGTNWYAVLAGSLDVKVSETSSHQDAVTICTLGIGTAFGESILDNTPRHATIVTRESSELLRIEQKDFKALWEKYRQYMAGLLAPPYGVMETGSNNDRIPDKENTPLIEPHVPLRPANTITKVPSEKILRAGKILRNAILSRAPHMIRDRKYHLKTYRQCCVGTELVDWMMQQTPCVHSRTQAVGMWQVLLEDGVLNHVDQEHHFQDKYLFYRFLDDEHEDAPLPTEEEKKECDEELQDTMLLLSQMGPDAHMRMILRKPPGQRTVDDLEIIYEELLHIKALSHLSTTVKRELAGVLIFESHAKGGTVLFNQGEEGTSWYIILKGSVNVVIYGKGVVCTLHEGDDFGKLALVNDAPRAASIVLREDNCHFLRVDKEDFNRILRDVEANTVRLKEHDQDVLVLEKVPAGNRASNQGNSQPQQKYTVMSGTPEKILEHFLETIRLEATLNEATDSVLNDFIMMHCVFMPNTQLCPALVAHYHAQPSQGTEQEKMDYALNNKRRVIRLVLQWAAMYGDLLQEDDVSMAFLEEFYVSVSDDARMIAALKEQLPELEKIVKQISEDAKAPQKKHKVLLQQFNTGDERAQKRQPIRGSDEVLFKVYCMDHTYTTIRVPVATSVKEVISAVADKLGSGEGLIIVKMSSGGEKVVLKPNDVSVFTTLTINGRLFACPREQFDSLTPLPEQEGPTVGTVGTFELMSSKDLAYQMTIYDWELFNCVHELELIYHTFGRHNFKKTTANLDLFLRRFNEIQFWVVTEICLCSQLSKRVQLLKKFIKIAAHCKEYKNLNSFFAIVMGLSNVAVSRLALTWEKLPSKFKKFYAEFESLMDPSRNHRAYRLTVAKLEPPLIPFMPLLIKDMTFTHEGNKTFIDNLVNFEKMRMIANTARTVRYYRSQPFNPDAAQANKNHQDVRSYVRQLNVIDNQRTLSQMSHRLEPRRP

C[C@H](CCC(=O)O)[C@H]1CC[C@H]2[C@@H]3CC[C@@H]4C[C@H](O)CC[C@]4(C)[C@H]3CC[C@]12C
inactive: Potency [1] | Potency [2] | Potency [3] | Potency [4] | Potency [5] | Potency [6] | Potency [7] | Potency [8] | Potency [9] | Potency [10] | Potency [11] | Potency [12] | Potency [13] | Potency [14] | Potency [15] | Potency [16] | Potency [17] | Potency [18] | Potency [19] | Potency [20] | Potency [21] | Potency [22] | activation [23] -9.27% and -13.3% | Potency [25] | Potency [26] | outcome [27] | activation [28] 1.31% and 0.102% | max response [29] 2.21% and -0.262% | Potency [30] | max response [31] 1.28% and 4.08% | max response [32] -8.43% and -9.1% | Potency [33] | Potency [34] | Potency [35] | Potency [36] | max response [37] 6.51% and -5.67% | outcome [38]
21.6% and 12.2%: max response [24]
